Assay outcomes from PubChem BioAssay.
A selection: hits, their analogues and other compounds. The true share with any hit is near 28%.
CYP2C19 inhib = human CYP2C19 inhibition | AID 778 | P33261 | inhibition, % at 5 µM | CYP2C19 Supersomes, luciferin-H EGE luminescence, 30 min | hit rate 21% among 96,000;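 active = CYP2C19 inhibition above a set limit at 5 µM in the primary screen, cut at about 50% in these data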;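 note: plate controls were negative control wells for no effect and 2.5 mM tranylcypromine positive control for full effect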
Target sequence (P33261 whole entry, looked up): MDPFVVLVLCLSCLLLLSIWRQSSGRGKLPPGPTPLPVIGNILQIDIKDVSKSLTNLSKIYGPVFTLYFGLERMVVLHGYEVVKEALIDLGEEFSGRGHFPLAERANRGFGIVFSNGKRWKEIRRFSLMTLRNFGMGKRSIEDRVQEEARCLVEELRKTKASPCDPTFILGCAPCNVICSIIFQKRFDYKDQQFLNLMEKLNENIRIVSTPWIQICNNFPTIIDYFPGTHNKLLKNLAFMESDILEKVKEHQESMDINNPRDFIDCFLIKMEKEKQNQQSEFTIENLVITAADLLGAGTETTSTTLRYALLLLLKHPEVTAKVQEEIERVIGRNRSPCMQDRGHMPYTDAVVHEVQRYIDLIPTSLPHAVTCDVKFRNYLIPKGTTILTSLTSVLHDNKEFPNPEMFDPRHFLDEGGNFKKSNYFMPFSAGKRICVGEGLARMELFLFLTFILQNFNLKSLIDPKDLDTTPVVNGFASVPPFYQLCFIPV
Mac1 fbg inh = inhibitors of human CD11b/CD18 binding to fibrinogen | AID 1497 | hit rate 0.54% among 93,000 | inhibition, % at 10 µM | K562 CD11b/CD18 adhesion to fibrinogen, ATPlite luminescence; Mn2+ added to activate the integrin | P05107+P11215;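 active = primary inhibition of 50% or more at 10 µM, then 40% or more on retest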
CD11b adhes enh = enhancers of human CD11b/CD18 binding to fibrinogen | P05107+P11215 | K562 CD11b/CD18 adhesion to fibrinogen, ATPlite luminescence | activation, % at 10 µM | hit rate 0.07% among 93,000 | AID 1499;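 active = 10 µM primary screen giving 50% or more activity, confirmed by 40% or more on retest at that dose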
CYP2C19 act = activators of human cytochrome P450 2C19. activation factor at 5 µM. recombinant CYP2C19, luciferin-H EGE luminescence; active compounds read high; 0 = fully inhibited enzyme, 1 = untreated enzyme. 96,000 tested, under 10 active. AID 1025;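 active = activation factor of at least 2 at 5 µM in the primary screen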;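 note: 0 = wells with 2.5 mM tranylcypromine and 1 = vehicle-only wells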
CYP2C9 inhib = inhibitors of human CYP2C9; P11712; CYP2C9 Supersomes, luciferin-H conversion, luminescence; inhibition, % at 5 µM; hit rate 20% among 96,000; AID 777;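 active = blocking of liver enzyme CYP2C9 beyond about 50% at 5 µM, limit read from the data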
CYP2C9 act = activators of human CYP2C9; activation factor at 5 µM; hit rate 1.4% among 96,000; recombinant CYP2C9, luciferin-H conversion, luminescence; active compounds read high; factor 1 = untreated enzyme, 0 = blocked; AID 1024;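 active = activation factor of 2 or more for CYP2C9 at a 5 µM dose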;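 note: 0 = sulfaphenazole-blocked wells and 1 = vehicle-only wells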
An asterisk follows results filed as active; nt = no result given.

SMILES	CYP2C19 inhib	Mac1 fbg inh	CD11b adhes enh	CYP2C19 act	CYP2C9 inhib	CYP2C9 act
CC1(C)CC(=O)C=C(NCC2CCCO2)C1 (centres undefined)	-1	-10	-4	1	-10	1.1
Cc1c(/C=N/N=C2\CCC3C4CCc5cc(O)ccc5C4CCC23C)cnn1C (centres undefined)	14	-6	-3	0.9	23	0.8
O=C(COc1ccc(S(=O)(=O)N2CCCC2)cc1Cl)NCc1ccco1	8	-17	1	0.9	85*	0.1
c1ccc2c(c1)ncn2-c1ccc(-c2ccnc(-c3ccncc3)n2)cc1	86*	nt	nt	0.1	87*	0.1
CCOc1ccccc1NC(=O)CCC(=O)Nc1ccccc1OCC	47	34	-5	0.5	-166	2.7*
COCCOC(=O)C(C#N)c1nc2ccccc2nc1N1CCCC1 (centres undefined)	85*	-6	-7	0.2	79*	0.2
Cc1nc(N2CCN(C(=O)c3ccco3)CC2)c2c3c(sc2n1)CCC3	86*	11	-2	0.1	86*	0.1
CN(C)c1nccc(N(Cc2ccccc2)Cc2ccccc2)c1C#N	27	0	1	0.7	65*	0.4
CCOC(=O)c1[nH]c2ccc(OC)cc2c1NC(=S)N1CCN(c2cccc(C)c2C)CC1	nt	4	30	nt	nt	nt
Cc1nc2c(C(=O)NCc3ccccc3)c[nH]n2c(=O)c1Cl	-10	11	-2	1.1	53*	0.5
CCOC(=O)c1nnn(-c2nonc2N)c1CN(CC)CC	36	2	1	0.6	2	1
Cn1c(N)c(C(=O)CCl)c(=O)n(C)c1=O	-9	4	-4	1.1	-6	1.1
CC(=O)/C(=N/Nc1ccccc1)Sc1nnc(C(O)c2ccccc2)n1-c1ccccc1 (centres undefined)	nt	-16	2	nt	nt	nt
COC(=O)c1ccc(CSc2ccc3nnc(-c4cccnc4)n3n2)o1	36	-14	-2	0.6	36	0.6
COc1ccc(S(=O)(=O)Nc2cccc(C)n2)c2ccccc12	67*	-9	-1	0.3	-61	1.6
COCCn1nnnc1C(c1cccs1)N1CCN(c2cc(C)ccc2C)CC1 (centres undefined)	38	-12	10	0.6	62*	0.4
O=C(/C=C/Nc1ccccc1)c1ccc(Oc2ncccn2)cc1	nt	nt	nt	nt	39	0.6
Cn1c(SCc2c(Cl)cccc2Cl)nnc1-c1cccs1	98*	-12	-3	0	76*	0.2
COCC(C)NC(=O)c1cc(-c2ccc(O)cc2)on1 (centres undefined)	11	-1	-2	0.9	-138	2.4*
O=C(Nc1nc(-c2ccccc2)cs1)C1CCCCN1S(=O)(=O)c1ccccc1 (centres undefined)	72*	3	16	0.3	92*	0.1
CCN1CCCC1CN(Cc1cc2cc(OC)ccc2[nH]c1=O)C(=O)NCc1ccccc1 (centres undefined)	12	-9	-1	0.9	28	0.7
Cc1cccc(N2CCN(c3cccc(C)c3)C2c2cccnc2)c1	47	19	0	0.5	21	0.8
N#CCSc1nnc(Cc2ccc3c(c2)OCO3)o1	16	-2	0	0.8	-1	1
CCOC(=O)C(NC(=O)c1ccccc1)(N1CCCC1=O)C(F)(F)F (centres undefined)	53*	45	4	0.5	17	0.8
N/C(=N\c1nc(C(F)(F)F)cc(=O)[nH]1)Nc1ccc(Cl)cc1	nt	-5	37	nt	nt	nt
SMILES	CYP2C19 inhib	Mac1 fbg inh	CD11b adhes enh	CYP2C19 act	CYP2C9 inhib	CYP2C9 act
O=C(NCC1CCCO1)C1CCC(=O)N1Cc1ccccc1Cl (centres undefined)	-5	2	4	1.1	-6	1.1
O=C(COC(=O)c1ccccn1)Nc1cccc(Cl)c1Cl	84*	-12	2	0.2	22	0.8
C/C(=N\NC(=O)c1nn(C)cc1Br)c1cccc(NC(=O)C2CCCC2)c1	28	10	1	0.7	-62	1.6
Cc1cc(N2CCC(C)CC2)n2ncc(-c3ccccc3)c2n1	37	37	-1	0.6	70*	0.3
N#CC(C(=O)C12CC3CC(CC(C3)C1)C2)c1nc2ccccc2[nH]1 (centres undefined)	33	10	1	0.7	62*	0.4
COc1cccc2cc(C(=O)N3CCc4ccccc43)c(=O)oc12	68*	3	-6	0.3	14	0.9
COc1ccc(OCCN(C)Cc2ccccc2)cc1	68*	-9	3	0.3	-19	1.2
Cc1oc2c(c1C(=O)Nc1cccc3ccccc13)CCCC2	85*	-13	-6	0.2	81*	0.2
COc1ccc(OC)c(S(=O)(=O)N(C)CC(=O)O)c1	10	7	-1	0.9	8	0.9
C/C(=N\NC(=O)c1ccccc1)c1ccc(C)c([N+](=O)[O-])c1	nt	-6	4	nt	nt	nt
COC(=O)c1cc(OC)c(OC)cc1NC(=S)N1CCCC(CO)C1 (centres undefined)	9	-11	-1	0.9	-18	1.2
O=C(CSc1ccc(Cl)cc1)Nc1ccccc1Oc1ccccc1	nt	4	8	nt	nt	nt
COc1ccc(Nc2ncccc2C(=O)O)cc1	-4	2	8	1	32	0.7
CCOc1cc(C(=O)OCc2ccc(C(=O)OC)o2)cc(Br)c1OC	14	9	-3	0.9	22	0.8
Clc1ccc(CON/C=N/c2ncnc3sccc23)c(Cl)c1	15	80	-7	0.8	22	0.8
CC1(C)Cc2cccc(OCC(=O)NC3CC3)c2O1	45	0	0	0.6	18	0.8
CCCCc1c(O)nc(SCC(=O)N2CCOCC2)[nH]c1=O	-12	-30	1	1.1	-7	1.1
CC1CCCN(Cc2cnc(Cl)s2)C1 (centres undefined)	53*	-6	-2	0.5	2	1
O=C(Nc1ccccc1)NC1(C(=O)NCc2cccs2)CCCCC1	13	-8	-2	0.9	63*	0.4
COc1ccc(-c2noc(CSc3nc4sc(C)c(C)c4c(=O)n3-c3ccccc3)n2)cc1OC	-2	-23	0	1	27	0.7
CCCN(CC(=O)Nc1ccc(C(N)=O)cc1)CC(=O)Nc1ccc(Cl)cc1Cl	nt	-7	0	nt	nt	nt
Cc1cc(NCCN2CCOCC2)n2ncc(-c3ccccc3)c2n1	28	0	-7	0.7	25	0.7
N#CCCN(C(=O)CSc1nc(-c2ccccc2)cn1N)c1ccc(F)cc1	-3	12	2	1	14	0.9
